Most compounds without a hit are left out; they make up all but 2.2% or so of the library.
Calb FLC = affects C. albicans growth with fluconazole; hit rate 0.57% among 300,000; AID 1979; growth inhibition, % (no concentration beside the values); C. albicans CaCi-2 (fluconazole-resistant clinical isolate) + fluconazole, Alamar Blue growth, 48 h;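 active = growth inhibition above about 58% in most replicates, limit read from the data, passing the limit was not always enough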;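 note: all wells also contain fluconazole at 8 µg/ml as a sub-toxic cotreatment; 0% = median of DMSO wells and 100% = median of geldanamycin control wells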
Beta cell apopt = beta cell apoptosis inhibition. INS-1E cytokine-induced death, ATP luminescence, 48 h; percent of positive-control rescue, neutral wells zero. protection from apoptosis, % (test concentration not listed). hit rate 0.8% among 300,000. AID 435005;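 active = Every replicate reaches about 75%, or at least half do and their mean reaches it too, limit read from the data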;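 note: 0% = cytokine-treated negative control wells and 100% = positive control rescue; higher means more ATP so stronger rescue from cytokine killing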
PfHsp90 yeast 2 = reduces growth (ATP signal) of yeast expressing P. falciparum Hsp90; S. cerevisiae expressing PfHsp90, BacTiter-Glo ATP, 48 h; yeast lacking PDR1 and PDR3 efflux regulators; hit rate 0.32% among 310,000; inhibition, % at 9.4 µM;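 active = every replicate shows inhibition above about 80%, whatever the replicate mean, limit read from the data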;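 note: 0% = DMSO neutral controls and 100% = 20 µM radicicol positive controls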
Shn3 3UTR inh = Schnurri-3 reporter inhibition in Clone20 osteoblasts | hit rate 0.52% among 360,000 | inhibition, % at 12.5 µM | Clone20 osteoblast Shn3 3'UTR firefly luciferase, 24 h;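 active = mean inhibition of at least 75% with every replicate also reaching 75%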;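 note: 0% = median of neutral control wells and 100% = pilot-screen positive control compound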
CSC inhib = blocks cancer stem cells. cancer stem cell-like cells viability, luminescence. inhibition, % at 7.5 µM. hit rate 1.1% among 300,000. AID 2717; in the data active = inhibition above about 75%; tested in HMLE shEcad cells
Active calls of the source: *; ? = inconclusive; / = no result given.

SMILES | Calb FLC | Beta cell apopt | PfHsp90 yeast 2 | Shn3 3UTR inh | CSC inhib
O=C(N/N=C/c1ccc[nH]1)c1cc2ccccc2cc1O | ? | 7 | 23 | 3 | /
Cc1[nH]c2ccccc2c1C(=O)C(=O)NCc1ccncc1 | -3 | -1 | -2 | 12 | -9
C=CC[C@H](CC(=O)N(CCO)Cc1ccccc1)C(=O)N[C@H](COC(=O)[C@@H](CC=C)CC(=O)OC(C)(C)C)Cc1c[nH]c2ccccc12 | / | -7 | 1 | 18 | 3
CN(Cc1ccco1)Cc1ccc(O)c2ncccc12 | / | 1 | 4 | -2 | -4
C=CCc1ccc(OCc2ccc(C(=O)Nc3ccc(NC(C)=O)cc3)o2)c(OC)c1 | -9 | / | -25 | -40 | /
Cc1ccc(C)c(OC(=O)c2cncc(Br)c2)c1 | 98* | -3 | 3 | 10 | -18
CCCc1c(C(=O)NNc2cccc(Cl)c2)cnn1-c1ccccc1 | -14 | -5 | 7 | -33 | 80*
Cc1ccc(N=Nc2ccc(O)c3ncccc23)cc1 | ? | 102* | -42 | 91* | 99*
Cc1ccc(S(=O)(=O)N2CCN(Cc3ccccc3)CC2)s1 | / | -2 | 20 | -10 | /
CN(C)c1ccc2nc3ccc(=[N+](C)C)cc-3sc2c1 | / | / | 31 | 56 | 96*
Cc1[nH]n(-c2ccc(Br)cc2)c(=O)c1/C=N/NC(=O)c1ccccc1 | -3 | 104* | 19 | 85 | 80*
COc1ccc(-c2c(C#N)c(SCC(=O)c3cc4ccccc4oc3=O)nc(C)c2C(=O)Nc2ccccc2)cc1 | -13 | 5 | -12 | 17 | 105*
CCCCCOc1ccc(Br)cc1CSC(=N)N | -12 | / | -2 | 89* | /
CCOC(=O)C1=C[C@@H](CC)N(S(=O)(=O)c2ccccc2)[C@H]1c1ccccc1 | / | / | / | 4 | /
O=C(c1nnsc1S(=O)c1ccc(Cl)cc1)N1CCOCC1 (stereo not given) | -17 | / | -31 | 94* | /
COc1ccc(-c2c(C(F)(F)F)nn(C)c2NC(=O)CSCC(=O)O)cc1 | 0 | -12 | / | 5 | -3
Cc1cc2nc(-c3cccc(Br)c3)c(Cc3ccccc3)n2c(C)c1Br | / | / | / | 2 | /
OC(c1ccccc1)c1ncc(-c2cccc(F)c2)[nH]1 (stereo not given) | / | / | / | -19 | /
CCCCN1C[C@H](CSC)[C@@H](CC(=O)Nc2ccc(OC)cc2)C1=O | / | / | / | 3 | /
COc1ccc(C2C(C#N)=C(N)Oc3c2ccc2cccnc32)cc1OC (stereo not given) | 93* | 99* | 22 | 78 | 51
O=C(Nc1cc(S(=O)(=O)Nc2ccccc2F)ccc1Cl)c1ccc(F)cc1F | / | 0 | / | -7 | 26
Cc1ccccc1C(=O)NNC(=S)NC(=O)c1ccc(Cl)cc1Cl | 91* | / | -95 | 17 | /
O=C1C=CC(O)(c2cc(=O)c3c(O)cc(O)cc3o2)C=C1 | 8 | 111* | 7 | 97* | 16
COc1ccc(C2/C(=C(/O)c3ccc(C)cc3)C(=O)C(=O)N2CCCN2CCOCC2)cc1 (stereo not given) | -3 | / | 12 | -1 | -6
Cc1ccc(C)c(C(=O)Cn2c(NCCO)nc3ccccc32)c1 | -8 | -2 | 4 | 19 | -2
SMILES | Calb FLC | Beta cell apopt | PfHsp90 yeast 2 | Shn3 3UTR inh | CSC inhib
CN1CCN(C(=O)c2cc(COc3ccc(F)cc3Cl)on2)CC1c1ccccc1 (stereo not given) | 13 | -10 | 72 | 10 | 1
Cc1oc(C(C)(C)C)c(CN2CCOCC2)c1C(=O)O | 2 | -3 | -19 | 4 | -10
NS(=O)(=O)c1ccc(CCNC(=O)CSc2nc3ccccc3c(=O)n2CC2CCCO2)cc1 (stereo not given) | 9 | 2 | 5 | 22 | -14
Cc1ccc(OCC(O)Cn2c(=N)n(Cc3ccccc3)c3ccccc32)cc1 (stereo not given) | -32 | 49 | / | 81* | 33
CCOC(=O)Cn1c(S(=O)(=O)Cc2ccccc2Cl)nc(-c2ccccc2)c1-c1ccccc1 | 17 | 24 | / | 88* | 14
COc1ccc(C(=O)N/C(=C/c2cccs2)c2nc3ccccc3[nH]2)cc1OC | 12 | 1 | -8 | -9 | -2
O=C1/C(=C\c2cccnc2)SC(=S)N1C1CCS(=O)(=O)C1 (stereo not given) | 91* | -70 | -2 | -11 | 37
Nc1[nH]n2c(=O)cc(-c3ccccc3)nc2c1N=Nc1ccccc1 | 0 | 45 | / | 9 | 92*
O=C(C#Cc1ccccc1)Nc1ccc(F)cc1 | -10 | -1 | -25 | -83 | -3
CCCC(=O)OCCNc1cc(Sc2nccn2C)c2nonc2c1[N+](=O)[O-] | 14 | -3 | 7 | 95* | 50
CCOC(=O)c1c(C)oc2c(F)c(F)c(F)c(F)c2c1=O | 36 | / | / | -16 | 90*
Cc1cc(-c2ccccc2)nc2cc(C(=O)N(Cc3ccccc3)Cc3ccccc3)nn12 | 2 | 19 | 19 | 30 | 83*
